Assay [1] in a line: qHTS assay to identify small molecule antagonists of the estrogen related receptor (ERR) signaling pathway from Tox21 library - cell viability counter screen (AID 1224834). Further: nearly all actives have a fitted effect of over 30% in size. Further: potency means the concentration at half of the fitted maximal effect. Put shortly: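 After 17.5 h of compound exposure at 37 C, ERR cells are incubated with CellTiter-Fluor for 30 min and fluorescence intensity serves as the viability measure.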
Assay [2] deals with Luciferin 4-monooxygenase (Photinus pyralis) (UniProt P08659). The experiment in a line: qHTS assay to identify small molecule inhibitors of firefly luciferase (AID 1224835). Further: nearly all actives have a fitted effect of over 25% in size. A digest of the protocol:
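Inhibition of purified Photinus luciferase is measured by luminescence. Substrate levels (D-luciferin, ATP) sit at their KM values. Each compound is tested in a concentration series.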
For orientation: Quantitative high-throughput screening tests each substance at several concentrations.

The nature of assay [3]: qHTS assay to identify small molecule agonists of the constitutive androstane receptor (CAR) signaling pathway - cell viability counter screen (AID 1224836). Further: nearly all actives have a fitted effect of over 45% in size. Further: potency means the concentration at half of the fitted maximal effect. Put shortly: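 HepG2 cells stably carrying hCAR and a CYP2B6-2.2kb reporter; 15-concentration compounds plus PK11195 (final 0.75 uM), 23 hr at 37 C/5% CO2. Viability read by CellTiter-Fluor fluorescence.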
Assay [4] in a line: qHTS assay to identify small molecule antagonists of the constitutive androstane receptor (CAR) signaling pathway - cell viability counter screen (AID 1224837). Further: nearly all actives have a fitted effect of over 45% in size. Further: potency means the concentration at half of the fitted maximal effect. A digest of the protocol: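 Counter screen run in HepG2-CYP2B6-hCAR cells: 4 hr settle, compound titration (15 concentrations) with 50 nM CITCO, 23 hr at 37 C/5% CO2, CellTiter-Fluor fluorescence.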
For assay [5], the target named is Nuclear receptor subfamily 1 group I member 3 (Homo sapiens) (UniProt Q14994). Nature of the assay: qHTS assay to identify small molecule antagonists of the constitutive androstane receptor (CAR) signaling pathway (AID 1224838).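 Further: HepG2 cells stably expressing hCAR with CYP2B6 luciferase reporter stimulated by CITCO; nearly all actives have a fitted effect of over 40% in size.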 Further: potency means the concentration at half of the fitted maximal effect. A digest of the protocol: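 Cell line: HepG2 double-stable for hCAR and CYP2B6-2.2kb reporter. Agonist: CITCO, 50 nM final. Compounds: 15 concentrations, 24 h, 37 C. Detection: ONE-Glo luminescence.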
Sequence of Nuclear receptor subfamily 1 group I member 3 (Homo sapiens) (Q14994 whole entry, looked up): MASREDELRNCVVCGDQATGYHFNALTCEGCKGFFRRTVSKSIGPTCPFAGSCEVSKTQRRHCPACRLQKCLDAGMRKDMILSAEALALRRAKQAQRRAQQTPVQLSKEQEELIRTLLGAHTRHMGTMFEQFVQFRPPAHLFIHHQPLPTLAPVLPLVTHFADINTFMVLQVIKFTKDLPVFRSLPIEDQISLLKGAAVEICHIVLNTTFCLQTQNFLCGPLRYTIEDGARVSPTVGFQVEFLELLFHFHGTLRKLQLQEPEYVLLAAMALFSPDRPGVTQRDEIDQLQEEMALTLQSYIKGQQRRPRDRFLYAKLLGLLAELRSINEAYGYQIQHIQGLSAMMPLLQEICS

For assay [6] the target is unchanged. Nature of the assay: qHTS assay to identify small molecule agonists of the constitutive androstane receptor (CAR) signaling pathway (AID 1224839). Further: nearly all actives have a fitted effect of over 15% in size. A digest of the protocol:
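HepG2 cells stably co-transfected with hCAR and a CYP2B6-2.2kb luciferase reporter; compounds at 15 concentrations with 0.75 uM PK11195 present. After 24 hr at 37 C, luciferase read by ONE-Glo luminescence.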

Assay [7] in a line: qHTS assay to identify small molecule antagonists of the estrogen related receptor signaling pathway with the pleiotropic PPARgamma coactivator (PGC) from Tox21 10K library - cell viability counter screen (AID 1224840; active means well fitted cell-killing curve with a large enough effect in the repeat runs, not every such curve was filed as active; further: nearly all actives have a fitted effect of over 40% in size; further: potency means the concentration at half of the fitted maximal effect). Put shortly: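 Following seeding of 2,000 PGC/ERR cells/well and 6 hours' incubation, test compounds were delivered in DMSO. The plates then sat 17.5 hours at 37 C before a fluorogenic live-cell protease reagent (CellTiter-Fluor) was read after 30 min.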

Assay [8] deals with Thyrotropin receptor (Homo sapiens) (UniProt P16473). Nature of the assay: qHTS assay to identify small molecule agonists of the thyroid stimulating hormone receptor (TSHR) signaling pathway (AID 1224843; calls by dose curve; further: nearly all actives have a fitted effect of over 45% in size; further: potency means the concentration at half of the fitted maximal effect). Put shortly:
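HEK293 cells stably bearing the thyrotropin receptor were plated at 800 cells/well and challenged with compound (30 min, RT). Accumulated cAMP was quantified via cAMP-d2 competing for cryptate-tagged antibody.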

The nature of assay [9]: qHTS assay to identify small molecule agonists of the hypoxia (HIF-1) signaling pathway - cell viability counter screen (AID 1224844; calls by dose curve; further: nearly all actives have a fitted effect of over 50% in size; further: potency means the concentration at half of the fitted maximal effect). A digest of the protocol: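 Cells (HRE-bla ME-180, 2,000 per well) sat 5 hrs at 37C, got compound for 17 hrs, were read for CCF4-AM FRET, and were finally lysed with CellTiter-Glo for a 30 min room-temperature luminescence read.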
Assay [10] in a line: qHTS assay to identify small molecule agonists of H2AX (AID 1224845; active means well fitted activation curve with a large enough effect in the signal ratio in the repeat runs, not every such curve was filed as active; the % refers to the signal ratio; further: potency means the concentration at half of the fitted maximal effect). Put shortly:
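Phospho-H2AX Ser139 measured by HTRF (ex 320 nm; em 665 and 620 nm) after 24 hr antibody incubation. Compounds, 15 concentrations, 0.76% DMSO, were applied to CHO-K1 cells for 3hr at 37C before lysis.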

The nature of assay [11]: qHTS assay to identify small molecule agonists of the hypoxia (HIF-1) signaling pathway (AID 1224846; active means well fitted activation curve with a large enough effect in the signal ratio in the repeat runs, not every such curve was filed as active; the % refers to the signal ratio). Put shortly:
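A low-serum medium (0.5% dialyzed FBS) holding 2,000 HRE-bla ME-180 cells per well is preincubated for 5 hrs, dosed with compounds by pintool, and kept a further 17 hrs at 37C, 5% CO2 before CCF4-AM FRET detection of beta-lactamase.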

A short description of assay [12]: qHTS assay to identify small molecule agonists of H2AX - cell viability counter screen (AID 1224847; calls by dose curve;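 further: wild-type CHO-K1 cells; top concentration of the series differs between compounds; nearly all actives have a fitted effect of over 30% in size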). Put shortly: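 CHO-K1 cells plated overnight at 37C, then exposed 3 h at 37C to compounds at 15 concentrations (0.76% DMSO final). Viability by CellTiter-Glo luminescence after 30 min at room temperature.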
Assay [13] can be described thus: qHTS RealTime-Glo MT Cell Viability Assay in HepG2 cells - 24 hour (AID 1224867). Further: nearly all actives have a fitted effect of over 50% in size. A digest of the protocol:
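HepG2 cells (600/well) were dispensed with RealTime-Glo reagents, incubated 5 h at 37 °C, then treated with compounds in DMSO for up to 40 h. Nonlytic NanoLuc luminescence reflecting viable cells was read at each stated time point.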

Assay [14] in a line: qHTS RealTime-Glo MT Cell Viability Assay in HEK293 cells - 32 hour (AID 1224868). Further: nearly all actives have a fitted effect of over 50% in size. Further: potency means the concentration at half of the fitted maximal effect. Put shortly: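 HEK293 cells seeded with NanoLuc/prosubstrate reagent, rested 5 h at 37 C, then dosed and kept at 37 C up to 40 h. Nonlytic real-time luminescence from viable cells read at 0, 8, 16, 24, 32 and 40 h.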
A short description of assay [15]: A CellTox Green Cytotoxicity Assay to monitor cytotoxicity in HEK293 cells - 0 hour (AID 1224869). Further: nearly all actives have a fitted effect of over 50% in size. Put shortly:
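Fluorescence intensity, read at 0, 8, 16, 24, 32 and 40 h of compound treatment, reflected dye binding to DNA of dead HEK293 cells; compounds (23 nL, DMSO) were added 5 h after plating cells with reagent.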

Assay [16] in a line: qHTS RealTime-Glo MT Cell Viability Assay in HepG2 cells - 40 hour (AID 1224870). Further: nearly all actives have a fitted effect of over 50% in size. A digest of the protocol: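 Real-time viability: cells seeded at 600 per well together with NanoLuc and cell-permeant prosubstrate, compounds added after 5 h incubation. Luminescence tracked at 0, 8, 16, 24, 32 and 40 h of exposure.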
Assay [17] in a line: qHTS assay to identify small molecule antagonists of the estrogen related receptor signaling pathway with the pleiotropic PPARgamma coactivator (PGC) from Tox21 10K library (AID 1224841; call rule not given here; further: potency means the concentration at half of the fitted maximal effect). A digest of the protocol:
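qHTS antagonist format: PGC/ERR cells, 2k/well, compound in DMSO by pin transfer after 6 h attachment, 18 h treatment at 37 C, One-Glo luminescence read at 30 min.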

Assay [18] is described as follows: qHTS assay to identify small molecule antagonists of the estrogen related receptor (ERR) signaling pathway from Tox21 library (AID 1224848). Further: nearly all actives have a fitted effect of over 50% in size. Further: potency means the concentration at half of the fitted maximal effect. Put shortly:
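Reading was by luminescence 30 min after ONE-Glo addition. Before that, ERR cells at 2,000 per well had rested 6 h at 37 C/5% CO2 and then received pin-tooled compounds in DMSO for 18 h at 37 C.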

Assay [19] is described as follows: qHTS assay to identify small molecule agonists of the estrogen related receptor (ERR) signaling pathway from Tox21 library (AID 1224849; calls by dose curve; further: nearly all actives have a fitted effect of over 15% in size). To be noted: ERR reporter cell line, ONE-Glo luciferase, 18 h. Put shortly:
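Screening used an NTP-provided ERR luciferase cell line. Compounds in DMSO were added 6 h after seeding and left 18 h at 37 C before a 30 min ONE-Glo step and luminescence reading.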

Seven compounds from PubChem BioAssay (Tox21) can be followed below.

Where “and” joins values, the source holds several entries; their conditions need not be identical. Identical values can stand only once. Results filed as inconclusive are left out. More than one record can exist for a structure, and the calls need not agree. Calls of active or inactive are those of the source. Unless noted, the call rests on the fitted dose curve; in most records, active means well fitted curve in the direction sought with a large enough effect in the repeat runs; inconclusive means weak or mixed curves; inactive means no such curve, though single readings can be large; an effect the other way counts as inactive or inconclusive.
On the % scale 0 is the no-effect control and ±100 the full control effect.

Sequence of Luciferin 4-monooxygenase (Photinus pyralis) (P08659 whole entry, looked up): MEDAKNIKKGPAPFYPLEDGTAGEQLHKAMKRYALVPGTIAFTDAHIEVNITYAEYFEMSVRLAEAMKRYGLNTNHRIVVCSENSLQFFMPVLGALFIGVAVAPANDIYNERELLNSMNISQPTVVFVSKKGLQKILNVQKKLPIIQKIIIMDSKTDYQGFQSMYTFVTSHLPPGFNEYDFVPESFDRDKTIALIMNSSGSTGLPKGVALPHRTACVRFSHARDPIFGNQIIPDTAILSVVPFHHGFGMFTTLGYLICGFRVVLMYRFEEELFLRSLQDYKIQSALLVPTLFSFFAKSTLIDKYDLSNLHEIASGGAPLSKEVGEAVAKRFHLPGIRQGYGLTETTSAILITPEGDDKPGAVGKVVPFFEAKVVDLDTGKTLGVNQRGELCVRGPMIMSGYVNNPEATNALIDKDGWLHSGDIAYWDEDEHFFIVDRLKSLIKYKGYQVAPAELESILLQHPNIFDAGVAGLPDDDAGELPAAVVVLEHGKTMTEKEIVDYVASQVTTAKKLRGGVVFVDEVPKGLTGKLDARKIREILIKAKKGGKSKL
Sequence of Thyrotropin receptor (Homo sapiens) (P16473 whole entry, looked up): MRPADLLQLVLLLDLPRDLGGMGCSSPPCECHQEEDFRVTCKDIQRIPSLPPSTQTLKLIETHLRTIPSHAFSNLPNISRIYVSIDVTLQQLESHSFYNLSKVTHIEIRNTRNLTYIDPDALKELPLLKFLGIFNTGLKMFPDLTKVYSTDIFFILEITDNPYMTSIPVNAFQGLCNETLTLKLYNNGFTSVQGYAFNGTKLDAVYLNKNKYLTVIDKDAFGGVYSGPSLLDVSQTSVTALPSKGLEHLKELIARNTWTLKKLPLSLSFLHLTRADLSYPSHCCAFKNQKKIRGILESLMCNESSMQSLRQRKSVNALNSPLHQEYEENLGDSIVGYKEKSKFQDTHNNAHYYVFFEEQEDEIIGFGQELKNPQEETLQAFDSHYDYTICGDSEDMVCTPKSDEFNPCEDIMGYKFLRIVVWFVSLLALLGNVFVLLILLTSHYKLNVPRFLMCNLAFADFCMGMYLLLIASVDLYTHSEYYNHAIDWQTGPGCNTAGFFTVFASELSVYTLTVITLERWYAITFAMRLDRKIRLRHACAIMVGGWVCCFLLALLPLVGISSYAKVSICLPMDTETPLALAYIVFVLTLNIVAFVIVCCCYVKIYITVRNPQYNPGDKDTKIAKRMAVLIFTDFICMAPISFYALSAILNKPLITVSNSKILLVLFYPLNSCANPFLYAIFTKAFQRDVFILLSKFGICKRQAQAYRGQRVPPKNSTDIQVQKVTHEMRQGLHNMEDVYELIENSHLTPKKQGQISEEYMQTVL

As for `Cc1c(N(C)CS(=O)(=O)O)c(=O)n(-c2ccccc2)n1C`, the Potency entry in assay [1], in [2], in assay [3], in assay [4], in [5] and in [6] was “inactive” throughout. In addition, the Potency entry in [7], in assay [8], in assay [9], in [10], in [12] and in assay [14] was “inactive” each time. The Potency entry in assay [15] was “inactive”. In addition, the compound was classed as inactive in [11], in assay [13] and in assay [16].
Turning to `COCCOCCOC`, the Potency result in assay [1], in assay [2], in assay [3], in assay [4], in assay [5] and in assay [6] was “inactive” throughout. The Potency result in [7], in assay [8], in assay [9], in assay [10], in assay [12] and in assay [14] was “inactive” in each case. In addition, the Potency entry in [15] was “inactive”. Moreover, the compound was called inactive in assay [11], in assay [13] and in assay [16].
For `O=C(O)Cc1cccc2ccccc12`, the Potency result in assay [1], in assay [2], in assay [3], in assay [4], in [7] and in assay [8] was “inactive” throughout. Further, the Potency entry in assay [10], in assay [12], in assay [14] and in assay [15] was “inactive” in each case. Moreover, the Potency result in assay [9] was “inactive and 4.36 µM (active)”. Besides, the result in assay [11], in assay [13] and in [16] was inactive.
As for `COC1=CC(=O)C[C@@H](C)[C@]12Oc1c(Cl)c(OC)cc(OC)c1C2=O`, the Potency result in [2], in assay [3], in [4], in assay [6], in assay [7] and in [17] was “inactive” in each case. Also, the Potency result in assay [9], in assay [10], in assay [12], in assay [14] and in assay [15] was “inactive” throughout. Moreover, the Potency in assay [5] was 9.6 µM (active) and 13.7 µM (active); in [8], 9.6 µM (active) and 17.2 µM (active); in [18] it was 4.81 µM (active) and 7.7 µM (active) and 5.96 µM (active). Further, the outcome in assay [11], in assay [13] and in assay [16] was inactive. Besides, the activity change, positive = activation in assay [19] (at 42.5 µM (top of the series)) is -32% (inactive); in assay [19] (at 92.4 µM (top of the series)), -36.3% (inactive) and -39.4% (inactive).
As for `COc1ccc(O)cc1`, the Potency result in [1], in assay [2], in [3], in assay [4], in assay [7] and in [8] was “inactive” throughout. Also, the Potency entry in [9], in assay [12], in assay [14] and in assay [15] was “inactive” in each case. The Potency in [10] is 86.5 µM (active) and 89.8 µM (active) and 49.2 µM (active). Also, the call in assay [11], in assay [13] and in assay [16] was inactive.
As for `COC(=O)C1CCC(C(=O)OC)CC1` (stereo not drawn), the Potency entry in [1], in assay [2], in assay [3], in [4], in assay [7] and in assay [17] was “inactive” each time. The Potency entry in assay [8], in assay [9], in assay [10], in [12], in [18] and in assay [14] was “inactive” throughout. Further, the Potency result in [15] is “inactive”. In addition, the outcome in assay [11], in assay [13] and in [16] was inactive. In addition, the activity change, positive = activation in [19] (at 92.4 µM (top of the series)) is 0.483% (inactive) and 7.26% (inactive) and 4.66% (inactive).
Turning to `CO[C@H]1C=CO[C@@]2(C)Oc3c(C)c(O)c4c(O)c(c(/C=N/N5CCN(C)CC5)c(O)c4c3C2=O)NC(=O)/C(C)=C\C=C[C@H](C)[C@H](O)[C@@H](C)[C@@H](O)[C@@H](C)[C@H](OC(C)=O)[C@@H]1C`, the Potency was 27.4 µM (active) and 31 µM (active) and 23.7 µM (active) in [1]; 27.4 µM (active) in assay [3]; 30.8 µM (active) in assay [4]; 54.8 µM (active) and inactive in assay [5]; 27.4 µM (active) in [7]; 48.8 µM (active) and 23.7 µM (active) in assay [17]. Besides, the Potency in [18] is 48.8 µM (active) and 23.7 µM (active); in assay [14] it was 19.6 µM (active) and 9.88 µM (active). The Potency result in assay [6], in [8], in assay [9], in assay [12] and in assay [15] was “inactive” throughout. Moreover, the activity change, positive = activation in [19] (at 42.5 µM (top of the series)) was -25.2% (inactive) and -32.7% (inactive); in assay [19] (at 92.4 µM (top of the series)) it was -53.6% (inactive). The call in assay [13] and in [16] was inactive.
